molecular target: Neuropilin-1 (Homo sapiens) (UniProt O14786); experiment: NRP-1 b1b2 CendR peptide binding inhibitors, dose response, biochemical, FP and AlphaScreen panel (AID 651650); details: NRP-1 b1b2 / RPARPAR peptide binding, FP or AlphaScreen; run 1, at 100 µM (top of the series)
Sequence (O14786 whole entry, looked up): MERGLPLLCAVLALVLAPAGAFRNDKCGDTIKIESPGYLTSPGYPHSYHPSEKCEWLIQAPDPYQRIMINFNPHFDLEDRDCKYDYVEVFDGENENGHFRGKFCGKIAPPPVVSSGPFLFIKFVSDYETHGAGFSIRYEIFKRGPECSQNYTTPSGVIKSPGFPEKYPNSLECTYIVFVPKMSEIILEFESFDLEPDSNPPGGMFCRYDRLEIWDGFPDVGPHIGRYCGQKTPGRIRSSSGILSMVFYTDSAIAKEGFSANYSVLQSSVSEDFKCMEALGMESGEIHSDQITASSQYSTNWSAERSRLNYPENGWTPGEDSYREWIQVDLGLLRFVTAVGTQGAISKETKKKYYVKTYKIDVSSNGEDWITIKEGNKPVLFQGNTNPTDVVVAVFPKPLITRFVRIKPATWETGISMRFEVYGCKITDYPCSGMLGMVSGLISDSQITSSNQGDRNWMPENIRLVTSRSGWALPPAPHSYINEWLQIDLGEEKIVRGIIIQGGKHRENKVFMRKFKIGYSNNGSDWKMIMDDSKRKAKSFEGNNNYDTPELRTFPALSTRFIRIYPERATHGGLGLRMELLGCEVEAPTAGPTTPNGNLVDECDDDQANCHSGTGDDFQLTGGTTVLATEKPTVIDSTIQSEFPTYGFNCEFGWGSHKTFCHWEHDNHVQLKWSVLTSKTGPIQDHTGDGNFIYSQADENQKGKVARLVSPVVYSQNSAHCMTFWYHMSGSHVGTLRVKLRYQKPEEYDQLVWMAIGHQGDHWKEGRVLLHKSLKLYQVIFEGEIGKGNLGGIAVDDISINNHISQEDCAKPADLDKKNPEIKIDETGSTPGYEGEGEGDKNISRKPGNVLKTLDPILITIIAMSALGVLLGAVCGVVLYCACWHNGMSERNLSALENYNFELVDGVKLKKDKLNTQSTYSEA

Structure (SMILES) | inhibition [%]
Cc1ccc(NC(=S)N2CCN(Cc3ccccc3)CC2)cc1 | -7.69
CCNC(=O)C1(C)CCCN(C(=O)c2nc(C)oc2C)C1 (stereo not drawn) | 20.1
Cc1ccc(NNS(=O)(=O)c2ccc(C)cc2)cc1 | 16.2
Cc1ccccc1NC(=S)NC(=O)COc1ccccc1C | 98.2
COC/C=C/C1=CC2=CC(=O)C(C)(OC(=O)c3cnc4ccccc4n3)C(=O)C2=CN1Cc1ccc(OC)cc1 (stereo not drawn) | 66.7
O=C(NCCCN1CCOCC1)c1ccc2c(=O)n(-c3ccc(F)c(Cl)c3)c(=S)[nH]c2c1 | 35.9
Cc1ccc(CN(CC(=O)NC2CCCCC2)C(=O)c2csnn2)cc1 | 30.2
COC(=O)CCCC1=CC2=CC(=O)C(C)(OC(=O)c3cccs3)C(=O)C2=CN1CCCCO (stereo not drawn) | 38.6
COC(=O)[C@@]1(Cc2ccc(OC)cc2)[C@H]2c3cc(C(=O)N4CCCC4)n(CCN4CCOCC4)c3C[C@H]2CN1C(=O)c1ccccc1 | 38.7
CCOC(=O)c1c2ccc(OCC(=O)NN)cc2n2ccccc12 | -1.02
Cc1ccc(-n2c(-c3ccco3)nc3c(cnn3-c3ccc(C)cc3)c2=O)cc1 | 50.3
N#Cc1ccc(COC(=O)c2cnc(Cl)c(Cl)c2)cc1 | 36.5
CCOc1ccc(N2C(=O)CC(N3CCN(c4ccc(Cl)cc4)CC3)C2=O)cc1 (stereo not drawn) | 86.2
O=C1N[C@H](Cc2c[nH]c3ccccc23)COC(=O)[C@H](Cc2ccc(F)cc2)C/C=C\C[C@H]1CC(=O)N(CCO)Cc1ccccc1 | 41.5
CN(C)/N=C/c1ccc(Sc2ccc([N+](=O)[O-])cc2[N+](=O)[O-])o1 | 55.1
O=C(NC1CC1)c1ccc(COc2ccc(F)cc2)o1 | 23.1
Oc1ccc(-c2nc3ncccn3c2Nc2ccc3c(c2)OCO3)cc1 | 41.8
COc1cc(C(=O)NCc2ccccc2)cc(Br)c1OC | -10
CC(C)(C)N(NC(=O)Nc1ccc(Cl)cc1)C(=O)c1ccccc1 | 48.3

Structure (SMILES) | inhibition [%]
CN(C(=O)COC(=O)c1cnc(Cl)c(Cl)c1)C1CCCCC1 | 49.2
O=C(NNC(=O)C1CCN(c2ncccn2)CC1)c1ccc(F)cc1 | 26.5
CCc1cccc(NC(=O)CCc2c(C)nn(-c3ccc(N4CCOCC4)nn3)c2C)c1 | 75.8
NC(=O)C1CCCN(C(=O)c2ccc3nc(Cc4cccc(Cl)c4)oc3c2)C1 (stereo not drawn) | 101
C[C@@H](C(=O)Nc1cccnc1)n1c(=O)[nH]c2ccccc2c1=O | 44.7
COC(=O)CCCC1=CC2=CC(=O)C(C)(OC(=O)c3cccs3)C(=O)C2=CN1CCCOC(C)C (stereo not drawn) | 93.3
CCOC(=O)C1CCN(Cc2ccc3ccccc3c2)CC1 | 52.3
Cc1ccccc1Oc1ccc2c(c1)[C@@H]1C[C@H](N(C)C(=O)Nc3cc(Cl)cc(Cl)c3)[C@H]([C@H](C)O)C(=O)N1CC2 | 97.5
O=C(c1cccc(F)c1)N1CCN(c2ccc([N+](=O)[O-])c(N3CCCCC3)c2)CC1 | 33.3
O=[N+]([O-])c1ccc(Cc2ccncc2)cc1 | 15.9
Cc1cc2c(=O)[nH]cnc2s1 | 13.4
O=C(NCCN1CCN(C(=O)c2cccc(OC(F)F)c2)CC1)c1cccc(OC(F)F)c1 | 0.403
C/C(=N\NC(=O)c1cc(O)ccc1O)c1cccc(NC(=O)c2cccc(Cl)c2)c1 | 27.7
CCOCCCNC(=O)C(c1ccc(C)cc1)N(Cc1cccs1)C(=O)c1ccccc1O (stereo not drawn) | 24.4
O=C1CCCN1CCCNC(=S)Nc1ccc(Cl)cc1Cl | 19.7
C#CCCOC(=O)N1C2=NC(C(=O)OC)=C(C(=O)OC)[C@@H]3N(C)c4ccccc4[C@]23C[C@H]1CO | 74.8
CC(=O)Nc1ccc(Oc2cc(C#N)c(C#N)cc2N2CCOCC2)cc1 | 10.4
CC(C)OC(=O)CSc1nnc(-c2ccccn2)n1-c1ccccc1 | -4.4
COc1ccc(C(=O)N[C@H](C(=O)Nc2nc3c(s2)CCCC3)C(C)C)cc1 | 22.5
